Assay outcomes from PubChem BioAssay.
rCAG RNA binder: binds r(CAG) RNA repeats | r(CAG) RNA repeat, TO-PRO-1 dye displacement fluorescence | inhibition, % at 3 µM | 370,000 compounds, 1.3% hits;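 active means inhibition above the plate cutoff, the mean of all test compounds on that plate plus 3 SD, cut at about 35% in these data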;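 further: 0% = DMSO alone and 100% = 100 µM mitoxantrone as full dye displacement; higher means more dye released from RNA so lower well fluorescence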
HGIII-sPLA2 inh: Blocks human group III sPLA2 activity. AID 743126. Q9NZ20. inhibition, % at 12.2 µM. QFRET BODIPY PC-A2 liposome hydrolysis, fluorescence. 370,000 compounds, 0.56% hits;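 active means inhibition above mean plus 3 SD of compounds lying within the high and low control bounds, cut at about 19% in these data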;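 further: 0% = median of test compound wells and 100% = no enzyme DMSO wells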
Target sequence (Q9NZ20 whole entry, looked up): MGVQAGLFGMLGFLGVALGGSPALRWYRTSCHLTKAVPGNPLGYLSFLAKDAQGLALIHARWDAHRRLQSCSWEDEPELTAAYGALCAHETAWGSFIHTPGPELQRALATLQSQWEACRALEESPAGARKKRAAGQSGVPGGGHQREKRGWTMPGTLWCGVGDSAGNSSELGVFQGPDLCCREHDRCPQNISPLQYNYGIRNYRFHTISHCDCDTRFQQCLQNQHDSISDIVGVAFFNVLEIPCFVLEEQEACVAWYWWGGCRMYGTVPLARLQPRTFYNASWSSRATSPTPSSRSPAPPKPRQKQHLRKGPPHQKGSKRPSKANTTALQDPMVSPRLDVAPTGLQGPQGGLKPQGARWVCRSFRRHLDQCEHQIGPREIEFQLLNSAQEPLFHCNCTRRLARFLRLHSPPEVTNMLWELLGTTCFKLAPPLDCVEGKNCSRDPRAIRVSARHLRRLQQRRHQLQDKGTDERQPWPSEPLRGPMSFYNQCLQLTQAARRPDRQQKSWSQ
bovine MsrA act: activators of bovine methionine sulfoxide reductase A | purified bovine MsrA, absorbance read-out | activation, % at 10.6 µM | 360,000 compounds, 0.3% hits | AID 602163; in the data active means activation above about 7.5%;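 further: 0% = vehicle and 100% = reference activator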
MsrA inh: inhibits bovine methionine sulfoxide reductase A | inhibition, % at 15.5 µM | AID 651718 | purified bovine MsrA, absorbance read-out | 360,000 compounds, 0.75% hits; in the data active means inhibition above about 4.5%;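 further: 0% = vehicle wells with enzyme and 100% = reference inhibitor wells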
sPLA2 confirm: human GIII-sPLA2 inhibition, confirmation; inhibition, % at 12.2 µM; 2,000 compounds, 34% hits; shares compounds with HGIII-sPLA2 inh; recombinant hGIII-sPLA2, BODIPY PC-A2 QFRET fluorescence;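 active means mean inhibition across triplicates above the hit cutoff set in the earlier primary screen, cut at about 19% in these data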;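 further: 0% = enzyme with DMSO and 100% = DMSO wells lacking enzyme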
535nm interf: counter-screen for HGIII-sPLA2 inhibitors: 535nm fluorescence interference; 2,000 compounds, 8.5% hits; inhibition, % at 12.2 µM; AID 743282; BODIPY FL product fluorescence interference, QFRET; shares compounds with HGIII-sPLA2 inh;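 active means average inhibition above the solvent-only control mean plus 3 SD, cut at about 6% in these data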;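 further: 0% = DMSO with substrate plus product and 100% = DMSO with substrate alone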
BODIPY interf DR: 535nm optical interference dose response, HGIII-sPLA2 counter-screen; AID 743455; shares compounds with HGIII-sPLA2 inh; IC50, µM; 240 tested, under 10 active; BODIPY FL product fluorescence interference, cell-free;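 active means IC50 at or below 10 µM; inactive means IC50 above 10 µM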
Active calls of the source: *; x = not tested or not shown. Most compounds without a hit are left out; they make up all but 2.8% or so of the library.

SMILES | rCAG RNA binder | HGIII-sPLA2 inh | bovine MsrA act | MsrA inh | sPLA2 confirm | 535nm interf | others
COc1ccccc1OCC(=O)Nn1c(=S)[nH]c2ncccc2c1=O | 1 | 24* | 1 | 1 | 8 | -4
COc1ccc(C(=O)c2coc(-c3ccccc3C(=O)O)c2C(=O)O)cc1 | 0 | 19* | -6 | 0 | -6 | -3
COc1cccc(C(=O)NCCCNC(=O)c2ccco2)c1 | 9 | 22* | -2 | 0 | 1 | -8
Cc1ccc(NC(=S)N2CCN(Cc3ccccc3)CC2)c(C)c1 | -4 | 21* | -9 | 0 | 14 | -12
COc1cc(C(=O)N2CCN(C(=O)c3cccc4ccccc34)CC2)cc(OC)c1OC | -3 | -2 | -3 | 0 | x | x
Cc1ccc(/C=C2\SC(=S)N(CCCC(=O)Nc3cccc(C(=O)O)c3)C2=O)cc1 | 9 | 5 | -4 | 0 | x | x
O=[N+]([O-])c1ccc(O)c(N=Cc2sc3ccccc3c2O)c1 | 9 | 26* | -5 | 1 | 36* | 4 | BODIPY interf DR=>122
CN1C(=O)C2(c3ccccc31)c1c(oc3ccccc3c1=O)C(=O)N2CCCO (stereo not drawn) | -3 | 21* | -2 | 0 | 0 | -8
S=c1[nH]nc(-c2ccc(Cl)cc2)n1-c1ccc2c(c1)OCCO2 | 4 | 21* | 4 | 1 | 32* | 1 | BODIPY interf DR=>122
CCCn1c(=O)c(C(=O)NNC(=O)c2ccccc2Cl)c(O)c2ccccc21 | 6 | 21* | -3 | 1 | 20* | 1
O=C(NC(=S)Nc1ccc2oc(=O)ccc2c1)c1cc2ccccc2o1 | 1 | 22* | -4 | 0 | 4 | -2
O=C(c1ccncc1)c1ccc(NS(=O)(=O)c2ccc(Br)s2)cc1 | 31 | -9 | -6 | 3 | x | x
CCN(CC)C(=O)c1ccc2nc(-c3ccccc3)c(-c3ccccc3)nc2c1 | -9 | -10 | -3 | 1 | x | x
C/C(=N\NC(=O)CN1CCN(Cc2ccccc2)CC1)c1cccs1 | -4 | 15 | -4 | 1 | x | x
S=c1[nH]nc(-c2ccco2)n1/N=C/c1cccc(Cl)c1 | 10 | 16 | 2 | 1 | x | x
Cc1ccc2nc(-c3cc(N)cc(N)c3)oc2c1 | 11 | 23* | 0 | 1 | 36* | -2 | BODIPY interf DR=>122
CCn1c(SCC(=O)N2CCN(C(=O)c3ccco3)CC2)nnc1C(C)C | 4 | 8 | -1 | 1 | x | x
CN1CCC(=NNC(=O)C(=O)NC(C)(C)C)CC1 | -7 | 22* | 0 | 1 | 2 | -9
CC(=O)Nc1nonc1NC(C)=O | 1 | 2 | -1 | -1 | x | x
CC(C)Oc1ccc(CNC(=O)C2CCCN(S(=O)(=O)N3CCOCC3)C2)cc1 (stereo not drawn) | -6 | 3 | -3 | 2 | x | x
Cc1cc(N(C)C)ccc1N=Nc1ccc2ncccc2c1 | 10 | 23* | -1 | 1 | 23* | 2
Cc1ccc(C(=O)NC(=S)/C=C2\N(C)c3ccccc3C2(C)C)cc1 | -3 | 30* | -14 | 3 | 45* | 2 | BODIPY interf DR=>122
Cn1c(NC(=S)Nc2ccccc2)nc2ccccc21 | 6 | 39* | -7 | 3 | 35* | 6.3*
CCn1ncc(Br)c1C(=O)NC(C)c1ccccc1 (stereo not drawn) | -2 | -3 | -11 | 0 | x | x
CCOc1cc(/C=C2\C(=O)ON=C2c2ccccc2)cc(Br)c1O | 10 | -4 | -8 | 4 | x | x
SMILES | rCAG RNA binder | HGIII-sPLA2 inh | bovine MsrA act | MsrA inh | sPLA2 confirm | 535nm interf | others
C=CCn1c(-c2csc3c2CCC(C)C3)n[nH]c1=S (stereo not drawn) | 6 | 21* | -1 | -1 | 20* | 5
Nc1nnnn1/N=C/c1ccc(O)cc1 | -4 | -3 | -3 | 3 | x | x
Cc1nc(NCCc2ccccc2)sc1C(=O)O | -2 | -4 | -2 | 1 | x | x
[C-]#[N+][C@]12C(=O)[C@H](C=C(Cl)[C@@]1(C)C=C)C(C)(C)[C@H]1C(=O)N(C)c3cccc2c31 | 2 | 31* | x | x | 21* | -13
C/C=C(/C)C(=O)O[C@@H]1Cc2c(ccc3ccc(=O)oc23)OC1(C)C | -3 | 2 | -1 | 1 | x | x
N#Cc1c(SCC(N)=O)nsc1SCc1ccc(Cl)cc1 | 4 | 30* | -1 | 0 | 9 | -10
CCOc1ccc(Cl)cc1-c1cc(C(=O)NCc2cccc(C(F)(F)F)c2)[nH]n1 | 3 | -7 | -1 | 0 | x | x
Cn1ccnc1SCC(=O)c1ccc(F)cc1 | -3 | -5 | -11 | -1 | x | x
O=C(O)c1ccc(Cl)c(S(=O)(=O)Nc2ccc(S(=O)(=O)N3CCCC3)cc2)c1 | 5 | -5 | -2 | 0 | x | x
O=C(CSCc1c(F)cccc1Cl)NNC(=S)NC1CCCCC1 | 3 | 21* | -2 | -1 | 11 | 2
NC(c1csc(Nc2ccc(C(=O)NCCCO)cn2)n1)C1CCCCC1 (stereo not drawn) | 6 | 23* | -4 | 2 | 7 | -19
C=C(C)c1cccc(C(C)(C)NC(=O)NC(c2ccccc2)c2ccc(OC)cc2)c1 (stereo not drawn) | 2 | -3 | -4 | 0 | x | x
C/C(=N\NC(=O)c1nn(C)c(C)c1Br)c1ccc(NC(=O)c2ccccc2F)cc1 | -3 | 22* | -1 | 0 | -1 | -11
Cc1ccc2c(c1)c1c(n2CC(O)CN2CCCCC2C)CCCC1 (stereo not drawn) | -2 | -13 | 0 | 0 | x | x
COc1ccc(/C=C/C(=O)NC(=S)Nc2ccc(C(=O)O)cc2)cc1 | 10 | 20* | -3 | 2 | 3 | -6
Cc1cccc(/C=C(\C(=O)O)c2ccc(S(=O)(=O)N3CCCC3)s2)c1 | 19 | -18 | -13 | 0 | x | x
CCC1CCCCN1C(=S)NC(=O)c1cc(S(=O)(=O)N2CCOCC2)ccc1C (stereo not drawn) | 1 | 20* | -2 | 1 | 11 | -1
O=[N+]([O-])c1cc(Br)ccc1NS(=O)(=O)c1ccccc1 | 13 | -24 | -2 | 0 | x | x
CCC(=O)Nc1c(C(=O)N2CCN(c3ccccn3)CC2)cnn1-c1ccc(C)cc1 | -9 | 22* | -2 | 0 | -1 | -9
O=C(Cc1ccccc1Cl)Nc1ccc(S(=O)(=O)Nc2nccs2)cc1 | 16 | -31 | -3 | 0 | x | x
CCOc1ccc(NC(=S)c2ccncc2)cc1 | -2 | 22* | 2 | 1 | 4 | -8
O=C(Nc1nnc(SCC(=O)N2CCCc3ccccc32)s1)c1ccccc1 | 9 | 3 | 1 | 0 | x | x
CCN1CCC(C(=O)NC(c2ccc(F)cc2)c2ncccc2C)CC1 (stereo not drawn) | 6 | 16 | 0 | 1 | x | x
Oc1ccc(Br)cc1/C=N/NC(=S)NCCc1ccccc1 | 31 | 26* | -2 | 0 | 24* | 5
O=C(N/N=C/C=C/c1ccco1)C(O)c1ccccc1 (stereo not drawn) | 22 | 3 | -13 | 0 | x | x
CCc1cc(=O)oc2cc(OCC(=O)N3CCC(C(N)=O)CC3)ccc12 | 0 | 2 | -1 | 1 | x | x
CCCCN(C)S(=O)(=O)c1c(C)[nH]c(=O)[nH]c1=O | -2 | 19* | -3 | 0 | 2 | -4
